This note sets out measurements from PubChem BioAssay (EPA / NIEHS).

Assay [1] in a line: CEETOX_H295R_OHPROG: CeeTox H295R High-throughput Steroidogenesis Assay for OH-Progesterone (OHPROG) (AID 2283435).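 On AC50: human adrenal H295R cells primed 48 h with 10 µM forskolin; 17alpha-hydroxyprogesterone secreted into medium measured by HPLC-MS/MS.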 To be noted: actives raise or lower the signal. An outline of the steps:
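Human adrenocortical H295R cells, passage 10 or lower, were treated with chemical for 48 h after forskolin priming, and hormone output in the medium was quantified by LC-MS/MS.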

Assay [2] in a line: CEETOX_H295R_ANDR: CeeTox H295R High-throughput Steroidogenesis Assay for Androstenedione (ANDR) (AID 2283436). To be noted: actives raise or lower the signal. An outline of the steps:
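Medium from 48 h chemical-treated H295R adrenal cells was extracted with MTBE and androstenedione measured by LC-MS/MS. Activity was fit in both directions relative to DMSO. Cytotoxic concentrations were re-tested after dilution until MTT viability reached ≥70%.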

A short description of assay [3]: CEETOX_H295R_CORTIC: CeeTox H295R High-throughput Steroidogenesis Assay for Corticosterone (CORTIC) (AID 2283437).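 On AC50: human H295R adrenal cells prestimulated with forskolin before chemical exposure.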 To be noted: actives raise or lower the signal. An outline of the steps: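 Medium corticosterone was quantified by tandem mass spectrometry following 48 hours of chemical exposure (0.1% DMSO) in human H295R cells previously stimulated 48 hours with 10 uM forskolin. Viability checked by MTT; chemicals diluted and retested when viability fell below 70%.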

A short description of assay [4]: CEETOX_H295R_CORTISOL: CeeTox H295R High-throughput Steroidogenesis Assay for Cortisol (AID 2283438).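 Further: cortisol secreted into medium quantified by LC-MS/MS.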 To be noted: actives raise or lower the signal. An outline of the steps:
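Steroidogenesis in H295R, per modified OECD 456: 48 h forskolin (10 uM), then 48 h exposure, 0.1% DMSO. Cortisol by extraction and tandem MS; viability by MTT (570/650 nm); cytotoxic chemicals diluted and re-tested.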

A short description of assay [5]: CEETOX_H295R_DOC: CeeTox H295R High-throughput Steroidogenesis Assay for DOC (AID 2283439). To be noted: actives raise or lower the signal. An outline of the steps: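 H295R, fsk 10 uM ×48 h pre, cmpd ×48 h (0.1% DMSO). Media → MTBE extr. → LC-MS/MS, DOC. Bidirectional fit vs DMSO; MTT viability same wells, re-test diluted if <70%.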
Assay [6] can be described thus: CEETOX_H295R_PROG: CeeTox H295R High-throughput Steroidogenesis Assay for Progesterone (PROG) (AID 2283442).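 On AC50: human H295R adrenal cells primed with 10 µM forskolin before dosing.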 To be noted: actives raise or lower the signal. An outline of the steps: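 Progesterone read-out: HPLC-MS/MS on MTBE extracts of conditioned medium after 48 h chemical exposure of forskolin-primed (10 uM, 48 h) H295R cells. Gain or loss of signal was fitted relative to DMSO baseline.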

The nature of assay [7]: CEETOX_H295R_TESTO: CeeTox H295R High-throughput Steroidogenesis Assay for Testosterone (TESTO) (AID 2283457). To be noted: actives raise or lower the signal. An outline of the steps:
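Readout: testosterone quantified by HPLC-MS/MS (C18, ESI positive) after MTBE liquid-liquid extraction of culture medium. Cells were H295R, 48 h chemical exposure per OECD 456 with modifications. Gain or loss of signal fitted relative to DMSO.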

Assay [8] can be described thus: CEETOX_H295R_ESTRADIOL: CeeTox H295R High-throughput Steroidogenesis Assay for Estradiol (AID 2283440).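 Further: estradiol secreted into medium quantified by LC-MS/MS after dansyl derivatisation.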 To be noted: actives raise or lower the signal. An outline of the steps: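 H295R, 48 h forskolin (10 uM) prestim → 48 h compound, 0.1% DMSO final. Estradiol in medium: MTBE extraction, dansyl chloride derivatization, LC-MS/MS. Fit bidirectional vs DMSO baseline; MTT viability in same wells.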

Assay [9] in a line: CEETOX_H295R_ESTRONE: CeeTox H295R High-throughput Steroidogenesis Assay for Estrone (AID 2283441).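 Further: estrone secreted into medium measured by LC-MS/MS after dansyl derivatization.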 To be noted: actives raise or lower the signal. An outline of the steps: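 Forskolin-stimulated H295R cells are treated 48 h with chemical, and estrone in the medium is measured by LC-MS/MS. Activity is fitted in both directions relative to DMSO controls, with chemicals diluted until MTT viability reaches at least 70%.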

Read-out in assay [10]: Tumor necrosis factor receptor superfamily member 6 (Homo sapiens) (UniProt P25445)
The assay is described as follows: LTEA_HepaRG_FAS: Life Technologies and Expression Analysis (LTEA) Assay for Fas cell surface death receptor (FAS) using HepaRG (AID 2283447). To be noted: mRNA level, 48 h; actives raise or lower the signal. An outline of the steps: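 FAS transcript level was measured by TaqMan qRT-PCR against three housekeeping genes after 48 h chemical exposure. Cells were HepaRG, 0.5% DMSO vehicle, with a top concentration of 100 uM and half-log dilutions over eight points, in duplicate.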

Read-out in assay [11]: Fatty acid synthase (Homo sapiens) (UniProt P49327)
The assay is described as follows: LTEA_HepaRG_FASN: Life Technologies and Expression Analysis (LTEA) Assay for Fatty Acid Synthase (FASN) using HepaRG (AID 2283448). To be noted: mRNA level, 48 h; actives raise or lower the signal. An outline of the steps:
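In human HepaRG cultures, 48 h chemical exposure (up to 100 uM, 0.5% DMSO) preceded TaqMan qRT-PCR of FASN.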

Read-out in assay [12]: Cyclin D2 (CCND2), CCND2 (gene 894)
The assay is described as follows: LTEA_HepaRG_CCND2: Life Technologies and Expression Analysis (LTEA) Assay for Cyclin D2 (CCND2) using HepaRG (AID 2283449). To be noted: mRNA level, 48 h; actives raise or lower the signal. An outline of the steps:
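CCND2 transcript levels, quantified by qRT-PCR and normalised to three housekeeping genes, were fitted bidirectionally against 0.5% DMSO. HepaRG cultures were dosed 48 h in duplicate with an 8-point half-log series up to 100 uM.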

Read-out in assay [13]: Cyclin Dependent Kinase Inhibitor 1A (CDKN1A), CDKN1A (gene 1026)
The assay is described as follows: LTEA_HepaRG_CDKN1A: Life Technologies and Expression Analysis (LTEA) Assay for Cyclin Dependent Kinase Inhibitor 1A (CDKN1A) using HepaRG (AID 2283450). To be noted: mRNA level, 48 h; actives raise or lower the signal. An outline of the steps: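 HepaRG, 48 h dosing, 8-pt half-log series from 100 uM top, 0.5% DMSO vehicle, duplicates. Readout: TaqMan qRT-PCR of CDKN1A transcript, housekeeping-normalized (ACTB, GAPDH, POLR2A). Up/down curve fit relative to DMSO.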

Read-out in assay [14]: Cyclin D1 (CCND1), CCND1 (gene 595)
Description: LTEA_HepaRG_CCND1: Life Technologies and Expression Analysis (LTEA) Assay for Cyclin D1 (CCND1) using HepaRG (AID 2283451). To be noted: mRNA level, 48 h; actives raise or lower the signal. An outline of the steps:
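qRT-PCR (Fluidigm 96.96 array) read-out of transcript level, housekeeping-normalized (ACTB/GAPDH/POLR2A). HepaRG cells, 48 h chemical exposure, 8-point half-log series from 100 uM, 0.5% DMSO vehicle; gain or loss relative to DMSO baseline.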

Read-out in assay [15]: catalase (CAT), CAT (gene 847)
Description: LTEA_HepaRG_CAT: Life Technologies and Expression Analysis (LTEA) Assay for catalase (CAT) using HepaRG (AID 2283452). To be noted: mRNA level, 48 h; actives raise or lower the signal. An outline of the steps:
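Expression of CAT was quantified by TaqMan qRT-PCR with ACTB/GAPDH/POLR2A normalization after 48 h chemical exposure of HepaRG. Eight-point half-log series, top 100 uM, in 0.5% DMSO; gain or loss fitted against vehicle.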

Read-out in assay [16]: flavin-containing dimethylaniline monooxygenases 3 (FMO3), FMO3 (gene 2328)
Description: LTEA_HepaRG_FMO3: Life Technologies and Expression Analysis (LTEA) Assay for flavin-containing dimethylaniline monooxygenases 3 (FMO3) using HepaRG (AID 2283453). To be noted: mRNA level, 48 h; actives raise or lower the signal. An outline of the steps:
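Eight-point concentration-response in serum-free HepaRG cultures (top 100 uM, 0.5% DMSO, 48 h). Read-out: FMO3 mRNA level normalized to three endogenous control genes, fitted bidirectionally versus vehicle.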

Read-out in assay [17]: Cytochrome P450 (CYP1A1), CYP1A1 (gene 1543)
Description: LTEA_HepaRG_CYP1A1: Life Technologies and Expression Analysis (LTEA) Assay for Cytochrome P450 (CYP1A1) using HepaRG (AID 2283454). To be noted: mRNA level, 48 h; actives raise or lower the signal. An outline of the steps: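 qRT-PCR read-out: CYP1A1 transcript normalized to three housekeeping genes, fitted bidirectionally against 0.5% DMSO vehicle baseline. Human HepaRG cells, 48 h chemical exposure, 8-point half-log series topping at 100 uM.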

Read-out in assay [18]: CFLAR gene, CFLAR (gene 8837)
The assay is described as follows: LTEA_HepaRG_CFLAR: Life Technologies and Expression Analysis (LTEA) Assay for CFLAR gene using HepaRG (AID 2283455). To be noted: mRNA level, 48 h; actives raise or lower the signal. An outline of the steps:
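Transcript level by qRT-PCR (normalized to ACTB, GAPDH and POLR2A) after 48 h chemical exposure of HepaRG cells, top concentration 100 uM with half-log steps, 0.5% DMSO vehicle, duplicates; fitted bidirectionally against DMSO baseline.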

Read-out in assay [19]: Forkhead box O1 (FOXO1), FOXO1 (gene 2308)
Description: LTEA_HepaRG_FOXO1: Life Technologies and Expression Analysis (LTEA) Assay for Forkhead box O1 (FOXO1) using HepaRG (AID 2283456). To be noted: mRNA level, 48 h; actives raise or lower the signal. An outline of the steps: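 FOXO1 transcript quantified by qRT-PCR after 48 h chemical exposure (top 100 uM, half-log steps, 0.5% DMSO) of HepaRG cells, housekeeping-normalized (ACTB/GAPDH/POLR2A). Changes fitted in both directions relative to vehicle.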

Read-out in assay [20]: growth arrest and DNA damage 45 (GADD45A), GADD45A (gene 1647)
The assay is described as follows: LTEA_HepaRG_GADD45A: Life Technologies and Expression Analysis (LTEA) Assay for growth arrest and DNA damage 45 (GADD45A) using HepaRG (AID 2283458). To be noted: mRNA level, 48 h; actives raise or lower the signal. An outline of the steps:
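Eight-point concentration-response in HepaRG cells: 48 h chemical exposure, 0.5% DMSO vehicle, top dose 100 uM. Normalized qRT-PCR mRNA readout with bidirectional fitting relative to DMSO.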

Calls of active or inactive are those of the source. How the source made its calls: active means hit-call score of the fitted dose curve at least 0.9, where 1 is the maximum; inactive means score below 0.9.

Sequence of Fatty acid synthase (Homo sapiens) (P49327 whole entry, looked up): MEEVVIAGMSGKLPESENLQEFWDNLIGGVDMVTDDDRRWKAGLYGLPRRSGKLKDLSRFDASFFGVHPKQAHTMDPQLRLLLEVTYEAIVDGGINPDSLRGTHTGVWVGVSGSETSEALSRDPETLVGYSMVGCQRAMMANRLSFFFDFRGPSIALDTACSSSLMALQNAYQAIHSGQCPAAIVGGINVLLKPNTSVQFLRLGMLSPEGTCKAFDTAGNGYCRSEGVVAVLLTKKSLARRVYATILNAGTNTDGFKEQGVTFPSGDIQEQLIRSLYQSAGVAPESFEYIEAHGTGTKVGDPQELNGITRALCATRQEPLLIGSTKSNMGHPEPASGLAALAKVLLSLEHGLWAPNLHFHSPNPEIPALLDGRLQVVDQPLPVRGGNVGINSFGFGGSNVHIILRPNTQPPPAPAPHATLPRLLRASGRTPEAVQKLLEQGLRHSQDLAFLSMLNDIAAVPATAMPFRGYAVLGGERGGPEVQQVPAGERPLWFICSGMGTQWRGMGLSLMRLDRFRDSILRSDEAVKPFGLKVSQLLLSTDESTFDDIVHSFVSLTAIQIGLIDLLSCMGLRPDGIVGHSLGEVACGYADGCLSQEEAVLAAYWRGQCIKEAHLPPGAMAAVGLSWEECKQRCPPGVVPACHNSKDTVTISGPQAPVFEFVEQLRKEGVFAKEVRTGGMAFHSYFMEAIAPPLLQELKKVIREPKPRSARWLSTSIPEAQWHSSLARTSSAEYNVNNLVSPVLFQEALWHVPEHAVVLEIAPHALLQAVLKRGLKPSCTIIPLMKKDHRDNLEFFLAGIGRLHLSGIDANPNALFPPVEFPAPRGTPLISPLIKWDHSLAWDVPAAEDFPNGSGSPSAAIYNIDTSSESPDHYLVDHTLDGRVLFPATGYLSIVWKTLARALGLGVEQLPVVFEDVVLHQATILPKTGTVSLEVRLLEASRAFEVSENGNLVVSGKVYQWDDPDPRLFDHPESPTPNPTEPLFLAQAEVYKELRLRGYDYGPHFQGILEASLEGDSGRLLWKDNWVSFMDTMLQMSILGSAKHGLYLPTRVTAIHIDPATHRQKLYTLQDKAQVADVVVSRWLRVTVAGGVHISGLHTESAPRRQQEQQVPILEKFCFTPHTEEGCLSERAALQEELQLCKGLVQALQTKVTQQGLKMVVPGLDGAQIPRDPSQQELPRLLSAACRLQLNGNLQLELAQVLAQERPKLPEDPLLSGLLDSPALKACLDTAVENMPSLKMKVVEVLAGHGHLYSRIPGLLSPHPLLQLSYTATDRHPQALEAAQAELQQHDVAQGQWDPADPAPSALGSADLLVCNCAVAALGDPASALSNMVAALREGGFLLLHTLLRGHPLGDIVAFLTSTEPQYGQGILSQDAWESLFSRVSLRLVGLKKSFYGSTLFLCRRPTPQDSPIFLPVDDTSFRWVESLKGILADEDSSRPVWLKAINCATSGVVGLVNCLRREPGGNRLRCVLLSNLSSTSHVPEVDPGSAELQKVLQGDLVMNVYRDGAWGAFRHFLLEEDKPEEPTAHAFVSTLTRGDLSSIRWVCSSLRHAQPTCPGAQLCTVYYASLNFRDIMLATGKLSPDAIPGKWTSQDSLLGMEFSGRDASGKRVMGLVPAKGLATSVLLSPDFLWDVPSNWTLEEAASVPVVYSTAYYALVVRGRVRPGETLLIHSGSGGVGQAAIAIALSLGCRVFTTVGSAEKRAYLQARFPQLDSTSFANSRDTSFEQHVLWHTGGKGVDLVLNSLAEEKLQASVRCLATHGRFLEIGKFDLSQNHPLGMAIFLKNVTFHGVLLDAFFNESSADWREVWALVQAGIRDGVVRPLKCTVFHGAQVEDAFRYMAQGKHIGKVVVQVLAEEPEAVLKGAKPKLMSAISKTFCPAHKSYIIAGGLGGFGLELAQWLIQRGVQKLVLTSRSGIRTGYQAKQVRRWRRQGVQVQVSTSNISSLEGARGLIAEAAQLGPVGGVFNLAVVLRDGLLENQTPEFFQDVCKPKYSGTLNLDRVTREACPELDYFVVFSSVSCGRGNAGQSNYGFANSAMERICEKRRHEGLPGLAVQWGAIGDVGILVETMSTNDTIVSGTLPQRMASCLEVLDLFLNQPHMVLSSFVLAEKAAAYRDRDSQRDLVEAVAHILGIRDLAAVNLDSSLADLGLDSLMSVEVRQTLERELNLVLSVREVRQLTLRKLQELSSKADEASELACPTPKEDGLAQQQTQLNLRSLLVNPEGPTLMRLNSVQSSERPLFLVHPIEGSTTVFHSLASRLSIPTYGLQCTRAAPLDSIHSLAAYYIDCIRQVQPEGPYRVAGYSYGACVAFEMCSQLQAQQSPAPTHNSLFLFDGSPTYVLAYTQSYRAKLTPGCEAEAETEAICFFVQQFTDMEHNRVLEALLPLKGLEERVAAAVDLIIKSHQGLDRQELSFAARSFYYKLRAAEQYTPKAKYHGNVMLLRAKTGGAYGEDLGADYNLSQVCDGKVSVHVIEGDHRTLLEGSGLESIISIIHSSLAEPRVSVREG

Consider `CC1(C)[C@H](C(=O)OCc2cccc(Oc3ccccc3)c2)[C@@H]1C=C(Cl)Cl`, for which the outcome in [1], in assay [2], in [3], in assay [4], in [5] and in assay [6] was inactive. The molecule was called inactive in [7].
Consider `NC(=O)Nc1ccc(Cl)cc1`, for which the molecule was called inactive in assay [1], in [4], in assay [5], in [8], in [9] and in assay [6]. Besides, the AC50 in [3] was 27.6 µM (active).
On to `c1ccc(CCCc2ccccn2)cc1`, for which the molecule was called inactive in assay [1], in assay [8] and in assay [9]. In addition, in assay [6], the AC50 was 50 µM (active).
Consider `CC(C)c1cccc(O)c1`, for which the AC50 in [1] was 39 µM (active). Further, the call in assay [3], in [4], in [5], in [8], in [9] and in assay [6] was inactive.
On to `O=C(O)c1ccc([N+](=O)[O-])cc1`, for which the molecule was called inactive in assay [1], in assay [3], in [4], in assay [5], in [6] and in assay [10]. Moreover, the call in assay [11], in assay [12], in [13], in assay [14], in [15] and in assay [16] was inactive. For the same molecule, the molecule was called inactive in [17], in assay [18], in [19] and in [20].
In the case of `Nc1cc([N+](=O)[O-])ccc1Cl`, the AC50 in [1] is 39.3 µM (active). Moreover, the outcome in [2], in assay [3], in [4], in assay [5], in [6] and in assay [7] was inactive.
As for `COc1cc2ncnc(Nc3cccc(Cl)c3)c2cc1OC`, the molecule was classed as inactive in assay [1], in assay [2], in [3], in assay [4], in assay [8] and in assay [9]. The molecule was called inactive in assay [6] and in assay [7]. Further, the AC50 in [5] is 0.496 µM (active).
